LASV entry inh = inhibitors of Lassa virus binding or cell entry; Lassa virus pseudotype entry inhibition, cell reporter; Potency, µM (highest dose often 37.9 µM), most hits filed as inhibitors; 1.2% of 300,000 active; calls by dose curve; tested in HEK293 cells; note: nearly all actives have a fitted effect of over 50% in size
Shiga inhibitor = Shiga toxin inhibition; 9.2% of 290,000 active; Vero cells, Shiga toxin protein synthesis inhibition reporter; inhibition, % at 38.7 µM; in the data active = inhibition mostly above about 28%, no sharp cut-off; inactive = mostly below about 43%
HCV inhibitor = HCV inhibition | Huh7.5.1 HCVcc-Cre infection, luciferase reporter, 44 h | Potency, µM (highest dose often 41.8 µM), hits mostly inhibitors | 3.4% of 340,000 active; active = well fitted inhibition curve with a large enough effect; inconclusive = small, poorly fitted or top-dose-only effect, or another doubt; inactive = no such curve, though single readings can be large or run the other way
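Cells (1,000/well) were plated 4 h before compound, then infected with HCVcc-Cre virus (~0.5 moi). After 44 h further culture, infection was read as luciferase luminescence following a 15 min substrate incubation at room temperature.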
FMDV antiviral = blocks foot and mouth disease virus | 1.2% of 410,000 active | Potency, µM (highest dose often 57.9 µM), actives largely listed as inhibitors | FMDV antiviral cell-based qHTS; calls by dose curve; tested in HEK293T cells; note: read-out not given here; nearly all actives have a fitted effect of over 45% in size
Cycloheximide cs = counter-screen for Shiga toxin inhibitors: cycloheximide protein synthesis inhibition | cell reporter, cycloheximide protein synthesis inhibition counterscreen | max response, % | 12% of 300,000 active | AID 2314; in the data active = max response mostly above about 13%, no sharp cut-off; inactive = mostly below about 14%; note: read at 38.3 µM for the half of the compounds with a filed dose
Marburg entry inh = blocks Marburg virus binding to or entry into cells; Marburg virus pseudotyped entry inhibition, cell reporter; Potency, µM (top dose mostly 37.8 µM), actives largely listed as inhibitors; 1.8% of 300,000 active; calls by dose curve; tested in HEK293 cells
Each line names hits and unclear results; the compound was inactive in the other large screens. The list is not random: actives were taken first. Their share in the collection is about 13%.

N/C(=N\OC(=O)c1ccc(Br)o1)c1cccnc1	Shiga inhibitor 103, Cycloheximide cs 35
CC(C)Cn1c(N)c(C(=O)COC(=O)c2cc(F)cc(F)c2)c(=O)n(C)c1=O	none (no result: LASV entry inh, Marburg entry inh)
O=C(/C(N=Nc1cccc(C(F)(F)F)c1)=C(/O)c1cccs1)C(F)(F)F	LASV entry inh inconclusive, Shiga inhibitor 66, HCV inhibitor inconclusive, Cycloheximide cs 35, Marburg entry inh inconclusive
CN(C)CCCN1C(=O)c2cccc3cccc(c23)C1=O	HCV inhibitor inconclusive, Marburg entry inh inconclusive
CC1CCCCN1C(=O)CSCC(=O)Nc1nc(-c2cccs2)cs1 (stereo unspecified)	Shiga inhibitor 37, Cycloheximide cs 24 (no result: LASV entry inh, Marburg entry inh)
Cc1cccc(-c2cccc(NC(=O)C3CCCN(C(=O)c4cccnc4)C3)c2)c1 (stereo unspecified)	HCV inhibitor inconclusive (no result: LASV entry inh, Marburg entry inh)
Cc1cc(Cl)ccc1OCC(=O)Nc1nc(-c2cccs2)cs1	LASV entry inh inconclusive
COc1ccc2c(=O)c3c(=O)n(-c4ccc(C)cc4)c(-c4ccccc4)nc3oc2c1	none (no result: LASV entry inh, HCV inhibitor, FMDV antiviral, Marburg entry inh)
O=C(NCc1ccco1)c1cc(C(=O)C2CC2)c[nH]1	LASV entry inh inconclusive
CC1CCN(CCOCCOc2ccc(Br)cc2Cl)CC1	LASV entry inh inconclusive, HCV inhibitor inconclusive, Marburg entry inh inconclusive
CCOC(=O)N1CCN(C(=O)CSCC(=O)Nc2nc(-c3ccc(C)cc3)cs2)CC1	HCV inhibitor 11µM (no result: LASV entry inh, Marburg entry inh)
CCOC(=O)C1CCCN(CC(=O)Nc2nc(-c3ccccc3)cs2)C1 (stereo unspecified)	LASV entry inh inconclusive, FMDV antiviral inconclusive, Marburg entry inh inconclusive (no result: Shiga inhibitor)
Fc1ccc(CNCCc2c[nH]c3ccccc23)cc1	Marburg entry inh 10µM
O=C(NNS(=O)(=O)c1ccccc1)c1cccc([N+](=O)[O-])c1	LASV entry inh inconclusive (no result: Shiga inhibitor)
Cc1cccc(-c2cccc(NC(=O)C3CCCN(C(=O)c4csc(C)n4)C3)c2)c1 (stereo unspecified)	Shiga inhibitor 46, HCV inhibitor 7.9µM, Cycloheximide cs 17 (no result: LASV entry inh, Marburg entry inh)
CCOC(=O)N1CCN(C(=O)CSCC(=O)Nc2nc(-c3cccs3)cs2)CC1	HCV inhibitor 13µM, FMDV antiviral 14µM
Nc1c(SCCC(=O)O)ccc2c1C(=O)c1ccccc1C2=O	Cycloheximide cs 21 (no result: LASV entry inh, Marburg entry inh)
COc1ccc(-n2ccc(=O)c(C(=O)O)n2)c(OC)c1	none
COc1cc(C)ccc1OCCCCN1CC(C)OC(C)C1 (stereo unspecified)	Marburg entry inh inconclusive
CC(C)Cn1c(N)c(C(=O)COC(=O)c2cnc(Cl)c(Cl)c2)c(=O)n(C)c1=O	HCV inhibitor 16µM (no result: LASV entry inh, Marburg entry inh)
Cc1ccnc(Nc2nc(-c3ccc(F)cc3)cs2)c1	LASV entry inh inconclusive, Shiga inhibitor 100, HCV inhibitor inconclusive, Cycloheximide cs 50, Marburg entry inh inconclusive
CC1CCCN(C(=O)CSCC(=O)Nc2nc(-c3cccs3)cs2)C1 (stereo unspecified)	none (no result: LASV entry inh, Marburg entry inh)
CN(C)CCN1C(=O)c2cccc3cc([N+](=O)[O-])cc(c23)C1=O	LASV entry inh 0.45µM, HCV inhibitor inconclusive, Marburg entry inh 0.32µM (no result: Shiga inhibitor, Cycloheximide cs)
Cc1cccc(-n2c(=S)[nH]c3c(oc4ccccc43)c2=O)c1	HCV inhibitor inconclusive, Cycloheximide cs 8.7
Cc1cccc(-c2cccc(NC(=O)C3CCCN(C(=O)c4ocnc4C)C3)c2)c1 (stereo unspecified)	LASV entry inh 3.5µM, Shiga inhibitor 40, HCV inhibitor inconclusive, Cycloheximide cs 29, Marburg entry inh inconclusive
CS(=O)(=O)Oc1ccc2c(c1)O/C(=C\c1cccnc1)C2=O	Shiga inhibitor 20
Cc1ccc(C(=O)c2oc3ccc(Cl)cc3c2NC(=O)CN2CCN(C)CC2)cc1	HCV inhibitor inconclusive (no result: LASV entry inh, Marburg entry inh)
CN(CC1COCCO1)C(=O)c1cnn(-c2nccc(-c3ccccc3C(F)(F)F)n2)c1C1CC1 (stereo unspecified)	none (no result: LASV entry inh, Shiga inhibitor, HCV inhibitor, Cycloheximide cs, Marburg entry inh)
CCCC/C(O)=C1\C(=O)CC(C)(C)CC1=Nc1ccc(N)cc1	none
C=CCc1ccc(OCCCN2CCCC(C)C2)c(OC)c1 (stereo unspecified)	HCV inhibitor 25µM, Cycloheximide cs 22, Marburg entry inh inconclusive
O=c1c2oc3ccccc3c2[nH]c(=S)n1-c1ccccc1	none
CC1CCN(C(=O)CSCC(=O)Nc2nc(-c3cccs3)cs2)CC1	Shiga inhibitor 45, Cycloheximide cs 10 (no result: LASV entry inh, Marburg entry inh)
Cc1cccc(OCC(=O)Nc2nc(-c3ccncc3)cs2)c1	FMDV antiviral inconclusive (no result: LASV entry inh, Shiga inhibitor, Cycloheximide cs, Marburg entry inh)
Cc1ccc(-n2c(C)nc3oc4ccccc4c(=O)c3c2=O)cc1	LASV entry inh inconclusive, Shiga inhibitor 121, Cycloheximide cs 47, Marburg entry inh inconclusive
Cc1ccc(S(=O)(=O)NC(=NC(Cc2ccccc2)C(=O)O)c2ccccc2)cc1 (stereo unspecified)	none (no result: LASV entry inh)
COC(=O)C1=NNC2C(=O)N(C3CCCCC3)C(=O)C12 (stereo unspecified)	none
CC1CCCN(CCCOc2ccc(Br)cc2Cl)C1 (stereo unspecified)	LASV entry inh inconclusive, Shiga inhibitor 41, HCV inhibitor inconclusive, Cycloheximide cs 22, Marburg entry inh inconclusive
COc1ccc2[nH]cc(CCNCc3cccnc3)c2c1	none (no result: LASV entry inh, Marburg entry inh)
CCc1ncc(CN2CCCC(C(=O)Nc3cccc(-c4cccc(C)c4)c3)C2)cn1 (stereo unspecified)	Marburg entry inh inconclusive
O=C(CC1CCS(=O)(=O)C1)Nc1ccc[nH]c1=O (stereo unspecified)	LASV entry inh inconclusive
O=C(CSCC(=O)N1CCCc2ccccc21)Nc1nc(-c2ccccc2)cs1	LASV entry inh inconclusive, HCV inhibitor inconclusive, Cycloheximide cs 18
COc1ccc(/C(N)=N/OC(=O)c2ccc(Br)o2)cc1	Shiga inhibitor 84, Marburg entry inh inconclusive
Cc1ccccc1OCC(=O)NC(=S)Nc1ccc(N2CCCC2)cc1	FMDV antiviral inconclusive
O=C(O)C1CCCCC1C(=O)Nc1nc(-c2cccs2)cs1 (stereo unspecified)	none
C=CCN(CC=C)CC(O)CN(c1cc([N+](=O)[O-])ccc1OC)S(=O)(=O)c1ccccc1 (stereo unspecified)	Marburg entry inh inconclusive
COc1cccc(CNCCc2c[nH]c3ccccc23)c1	LASV entry inh inconclusive, Marburg entry inh 11µM
Cc1ccc(-n2c(=S)[nH]c3c(oc4ccccc43)c2=O)cc1	Shiga inhibitor 69, Cycloheximide cs 40
CCOc1c(Cl)cc(CNCCc2c[nH]c3ccccc23)cc1OC	HCV inhibitor 22µM (no result: LASV entry inh, Marburg entry inh)
Cc1ccnc(Nc2nc(-c3ccc(Cl)cc3)cs2)c1	Shiga inhibitor 42, HCV inhibitor inconclusive, Cycloheximide cs 38, Marburg entry inh inconclusive
C=CCc1ccc(OCCCCN2CC(C)CC(C)C2)c(OC)c1 (stereo unspecified)	LASV entry inh inconclusive, Marburg entry inh 7.1µM
CCc1nc(C)c(C(=O)N2CCCC(C(=O)Nc3cccc(-c4cccc(C)c4)c3)C2)o1 (stereo unspecified)	LASV entry inh inconclusive, Shiga inhibitor 87, HCV inhibitor 11µM, Cycloheximide cs 54, Marburg entry inh inconclusive
C=CCc1ccc(OCCCCN2CCC(C)CC2)c(OC)c1	LASV entry inh inconclusive, HCV inhibitor inconclusive, Marburg entry inh 15µM
